Several values for one entry are separate records, joined by “and”; a condition that tells them apart may be missing. Equal values may be shown once. In all, about 5,500 compounds went through this assay and about 2,000 (36%) were called active. Inconclusive results (about 18%) are left out. Rule as the data show it: active = normalized growth mostly below about 0.91 (no sharp cut-off); inconclusive = no clear call, values can overlap the other calls; inactive = mostly above about 0.92. The list shows a part of the results.
Experiment: chemical genetic growth profiling, strain panel (AID 1159580);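 also: tested at 20 µM; growth read once vehicle control cultures reached saturation at 30 °C; 1 = growth at the plate median or of vehicle wells; lower values mean less growth of the strain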
Settings: S. cerevisiae deletion strains, growth OD

Measured: normalized growth

CC(=O)OCC(=O)[C@@]1(O)CCC2C3CCC4=CC(=O)CC[C@]4(C)C3C(=O)C[C@@]21C (stereo not given in full)
inactive: locus YAL021C, strain ccr4, stronger effect = lower value 0.988 | locus YAL026C, strain drs2, stronger effect = lower value 1.01 | locus YAL030W, strain snc1, stronger effect = lower value 0.985 | locus YBL061C, strain skt5, stronger effect = lower value 0.965 | locus YBR009C, strain hhf1, stronger effect = lower value 0.998 | locus YBR021W, strain FUR4, stronger effect = lower value 1.01 | locus YBR023C, strain chs3, stronger effect = lower value 0.989 | locus YBR171W, strain sec66, stronger effect = lower value 0.969 | locus YBR229C, strain ROT2, stronger effect = lower value 1.01 | locus YBR231C, strain swc5, stronger effect = lower value 0.951 | locus YBR279W, strain paf1, stronger effect = lower value 0.997 | locus YCL011C, strain gbp2, stronger effect = lower value 1.01 | locus YCL016C, strain dcc1, stronger effect = lower value 1.02 | locus YCL029C, strain bik1, stronger effect = lower value 1.03 | locus YCL061C, strain MRC1, stronger effect = lower value 0.982 | locus YCL069W, strain vba3, stronger effect = lower value 0.98 | locus YCR088W, strain abp1, stronger effect = lower value 0.98 | locus YDL005C, strain med2, stronger effect = lower value 0.973 | locus YDL035C, strain GPR1, stronger effect = lower value 1 | locus YDL040C, strain nat1, stronger effect = lower value 0.963 | locus YDL074C, strain BRE1, stronger effect = lower value 1.01 | locus YDL101C, strain DUN1, stronger effect = lower value 1.01 | locus YDL134C, strain PPH21, stronger effect = lower value 1 | locus YDL185W, strain tfp1, stronger effect = lower value 1.03 | locus YDL192W, strain arf1, stronger effect = lower value 1.03 | locus YDR001C, strain nth1, stronger effect = lower value 0.974 | locus YDR069C, strain doa4, stronger effect = lower value 0.98 | locus YDR101C, strain arx1, stronger effect = lower value 1.02 | locus YDR137W, strain rgp1, stronger effect = lower value 1 | locus YDR159W, strain sac3, stronger effect = lower value 0.963 | locus YDR162C, strain NBP2, stronger effect = lower value 1.01 | locus YDR195W, strain ref2 0.913 | locus YDR297W, strain sur2, stronger effect = lower value 0.989 | locus YDR318W, strain mcm21, stronger effect = lower value 1.01 | locus YDR334W, strain swr1, stronger effect = lower value 0.968 | locus YDR335W, strain msn5, stronger effect = lower value 0.969 | locus YDR388W, stronger effect = lower value 1.03 | locus YDR392W, strain spt3, stronger effect = lower value 1.04 | locus YDR502C, strain sam2, stronger effect = lower value 1.04 | locus YEL003W, strain gim4, stronger effect = lower value 0.968 | locus YEL037C, strain rad23, stronger effect = lower value 0.976 | locus YEL061C, strain CIN8 (second series), stronger effect = lower value 0.983 | locus YEL061C, strain CIN8, stronger effect = lower value 1.01 | locus YER015W, strain faa2, stronger effect = lower value 0.992 | locus YER016W, strain bim1, stronger effect = lower value 0.988 | locus YER110C, stronger effect = lower value 1.04 | locus YER111C, strain swi4, stronger effect = lower value 0.971 | locus YER155C, strain BEM2 (second series), stronger effect = lower value 0.97 | locus YER155C, strain BEM2, stronger effect = lower value 1 | locus YER167W, strain BCK2, stronger effect = lower value 1.01 | locus YFR010W, strain ubp6, stronger effect = lower value 0.977 | locus YGL078C, strain dbp3, stronger effect = lower value 1.03 | locus YGL086W, strain mad1, stronger effect = lower value 0.994 | locus YGL167C, strain pmr1, stronger effect = lower value 0.952 | locus YGL173C, strain kem1, stronger effect = lower value 0.955 | locus YGL227W, strain vid30, stronger effect = lower value 0.983 | locus YGL240W, strain doc1, stronger effect = lower value 0.962 | locus YGL248W, strain PDE1, stronger effect = lower value 1.02 | locus YGL253W, strain hxk2, stronger effect = lower value 0.981 | locus YGR135W, strain pre9, stronger effect = lower value 1.03 | locus YGR252W, strain gcn5, stronger effect = lower value 1.05 | locus YHR013C, strain ard1, stronger effect = lower value 0.991 | locus YHR027C, strain rpn1, stronger effect = lower value 1 | locus YHR030C, strain SLT2, stronger effect = lower value 1 and 0.999 | locus YHR079C, strain IRE1 (second series), stronger effect = lower value 1.03 | locus YHR079C, strain IRE1, stronger effect = lower value 0.996 | locus YHR094C, strain hxt1, stronger effect = lower value 1.02 | locus YHR129C, strain ARP1, stronger effect = lower value 1 | locus YHR142W, strain chs7, stronger effect = lower value 0.978 | locus YHR200W, strain rpn10, stronger effect = lower value 1.03 | locus YIL066C, strain RNR3, stronger effect = lower value 1.01 | locus YIL073C, strain SPO22, stronger effect = lower value 1.06 | locus YIL125W, strain kgd1, stronger effect = lower value 1.02 | locus YIR030C, strain dcg1, stronger effect = lower value 1.03 | locus YJL092W, strain hpr5, stronger effect = lower value 0.968 | locus YJL095W, strain BCK1 (second series), stronger effect = lower value 0.992 | locus YJL095W, strain BCK1, stronger effect = lower value 1.02 | locus YJL115W, strain asf1, stronger effect = lower value 0.985 | locus YJL129C, strain trk1, stronger effect = lower value 0.922 | locus YJL134W, strain LCB3, stronger effect = lower value 1.01 | locus YJL154C, strain vps35, stronger effect = lower value 0.963 | locus YJL164C, strain tpk1, stronger effect = lower value 1 | locus YJL166W, strain qcr8, stronger effect = lower value 0.966 | locus YJL168C, strain set2, stronger effect = lower value 1.03 | locus YJL187C, strain SWE1 (second series), stronger effect = lower value 1.01 | locus YJR043C, strain POL32, stronger effect = lower value 0.993 | locus YJR066W, strain TOR1, stronger effect = lower value 0.973 | locus YJR075W, strain HOC1, stronger effect = lower value 1.01 | locus YKL009W, strain mrt4, stronger effect = lower value 1.02 | locus YKL068W, stronger effect = lower value 1.02 | locus YKL085W, strain MDH1 (second series), stronger effect = lower value 1.02 | locus YKL085W, strain MDH1, stronger effect = lower value 1.02 | locus YKL160W, strain elf1, stronger effect = lower value 0.961 | locus YKR001C, strain vps1, stronger effect = lower value 1.04 | locus YKR026C, strain gcn3, stronger effect = lower value 0.974 | locus YKR091W, strain srl3, stronger effect = lower value 0.974 | locus YLL001W, strain dnm1, stronger effect = lower value 0.93 | locus YLL026W, stronger effect = lower value 0.994 | locus YLL041C, strain sdh2, stronger effect = lower value 0.98 | locus YLR027C, strain aat2, stronger effect = lower value 0.961 | locus YLR039C, strain RIC1, stronger effect = lower value 1 | locus YLR058C, strain SHM2, stronger effect = lower value 1.01 | locus YLR102C, strain apc9, stronger effect = lower value 1.03 | locus YLR113W, strain HOG1, stronger effect = lower value 0.986 | locus YLR221C, strain rsa3, stronger effect = lower value 1.01 | locus YLR258W, strain gsy2, stronger effect = lower value 0.995 | locus YLR262C, strain YPT6 (second series), stronger effect = lower value 0.951 | locus YLR262C, strain YPT6, stronger effect = lower value 1.05 | locus YLR268W, strain sec22, stronger effect = lower value 1.04 | locus YLR320W, strain mms22, stronger effect = lower value 0.993 | locus YLR330W, strain CHS5, stronger effect = lower value 1.01 | locus YLR342W, strain FKS1 (second series), stronger effect = lower value 0.987 | locus YLR342W, strain FKS1, stronger effect = lower value 0.963 | locus YLR357W, strain rsc2, stronger effect = lower value 0.974 | locus YLR370C, strain arc18, stronger effect = lower value 0.973 | locus YLR371W, strain rom2, stronger effect = lower value 1.02 | locus YLR384C, strain iki3, stronger effect = lower value 0.974 | locus YLR418C, strain cdc73, stronger effect = lower value 1.08 | locus YML016C, strain PPZ1, stronger effect = lower value 1.01 | locus YML032C, strain rad52, stronger effect = lower value 1.04 | locus YML120C, strain ndi1, stronger effect = lower value 0.967 | locus YML124C, strain tub3, stronger effect = lower value 1.03 | locus YMR058W, strain fet3, stronger effect = lower value 0.971 | locus YMR078C, strain ctf18, stronger effect = lower value 1.04 | locus YMR125W, strain sto1, stronger effect = lower value 0.988 | locus YMR129W, stronger effect = lower value 0.991 | locus YMR205C, strain PFK2, stronger effect = lower value 0.983 | locus YMR223W, strain ubp8, stronger effect = lower value 1.04 | locus YMR231W, strain pep5, stronger effect = lower value 0.972 | locus YMR263W, strain SAP30, stronger effect = lower value 1.01 | locus YMR307W, strain GAS1, stronger effect = lower value 0.923 | locus YNL067W, strain RPL9B, stronger effect = lower value 1.01 | locus YNL071W, strain lat1, stronger effect = lower value 1.01 | locus YNL153C, strain GIM3, stronger effect = lower value 1.01 | locus YNL183C, strain NPR1, stronger effect = lower value 0.953 | locus YNL209W, strain ssb2, stronger effect = lower value 0.998 | locus YNL233W, strain BNI4, stronger effect = lower value 1.01 | locus YNL248C, strain rpa49, stronger effect = lower value 1 | locus YNL250W, strain rad50, stronger effect = lower value 1.05 | locus YNL271C, strain bni1, stronger effect = lower value 1.04 | locus YNL298W, strain CLA4, stronger effect = lower value 1.02 | locus YNL307C, strain MCK1, stronger effect = lower value 1.02 | locus YNL322C, strain KRE1 (second series), stronger effect = lower value 0.969 | locus YNL322C, strain KRE1, stronger effect = lower value 1.01 | locus YNR049C, strain mso1, stronger effect = lower value 0.977 | locus YNR052C, strain pop2, stronger effect = lower value 1.02 | locus YOL012C, strain htz1 1.93 | locus YOL147C, strain pex11, stronger effect = lower value 1.04 | locus YOR001W, strain rrp6, stronger effect = lower value 0.951 | locus YOR061W, strain CKA2, stronger effect = lower value 1.01 | locus YOR069W, strain VPS5, stronger effect = lower value 1.01 | locus YOR070C, strain gyp1, stronger effect = lower value 0.993 | locus YOR080W, strain dia2, stronger effect = lower value 0.956 | locus YOR083W, strain WHI5, stronger effect = lower value 0.959 | locus YOR106W, strain vam3, stronger effect = lower value 0.966 | locus YOR136W, strain idh2, stronger effect = lower value 1.03 | locus YOR144C, strain elg1, stronger effect = lower value 1.02 | locus YOR184W, strain ser1, stronger effect = lower value 1.05 | locus YOR231W, strain MKK1, stronger effect = lower value 0.995 | locus YOR265W, strain rbl2, stronger effect = lower value 0.991 | locus YOR270C, strain vph1, stronger effect = lower value 0.978 | locus YOR290C, strain snf2, stronger effect = lower value 1.01 | locus YOR316C, strain cot1, stronger effect = lower value 1.03 | locus YPL051W, strain arl3, stronger effect = lower value 0.989 | locus YPL055C, strain LGE1, stronger effect = lower value 1 | locus YPL078C, strain atp4, stronger effect = lower value 0.933 | locus YPL106C, strain sse1, stronger effect = lower value 1.02 | locus YPL240C, strain hsp82, stronger effect = lower value 0.984 | locus YPL241C, strain CIN2, stronger effect = lower value 1 | locus YPL256C, strain CLN2, stronger effect = lower value 0.962 | locus YPR119W, strain clb2, stronger effect = lower value 1.03 | locus YPR141C, strain kar3, stronger effect = lower value 1.04 | locus YPR163C, strain tif3, stronger effect = lower value 1.05 | locus YPR167C, strain met16, stronger effect = lower value 1.03 | strain wtn01, stronger effect = lower value 1.04
